Source: PubChem BioAssay
Inconclusive results are not listed. Calls of active or inactive are those of the source.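 Rule for the calls: active = GFP signal above the screen-wide mean plus 3 SD, that is over about 124.5% of the solvent control; inconclusive = no reading because the compound's own fluorescence disturbed strain identification; inactive = the rest.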

Assay: yeast AGP1-GFP level changes, GLN3 branch – cell-based, multiplex flow cytometry, S. cerevisiae, primary screen (AID 1887);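 note: AGP1-GFP fusion strain of S. cerevisiae within a five-strain barcoded multiplex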
Conditions: 3 h, at 10 µM, active compounds read high

GFP response, % of DMSO, inactive:
O=c1c(-c2ccccc2)c(O)c2cccc3c2n1CCC3 103%
COc1cc(CC(=O)NCCc2ccc(S(N)(=O)=O)cc2)cc(OC)c1OC 111%
CN(C)CCC(c1ccc(Cl)cc1)c1ccccn1 (configuration not stated) 87.5%
Cc1ccc2nc(N=C(N)N)nc(C)c2c1 118%
CCn1c(N2CCN(CC(=O)c3c(C)n(C)c4ccc(OC)cc34)CC2)nc2c1c(=O)[nH]c(=O)n2C 99.9%
CC1(c2ccccc2)CC(C)(C)N2C(=O)C(=O)c3cccc1c32 (configuration not stated) 95.7%
O=C(COc1cc(O)c2c(=O)c3ccccc3oc2c1)OCc1ccccc1 97.6%
C[N+](C)(C)CCOP(=O)([O-])OC[C@H](O)CO 114%
O=C(/C=C/Sc1ccccc1)c1ccccc1 94.6%
O=C1Cc2ccccc2C(c2ccccc2)N1 (configuration not stated) 102%
Cc1ccc(NC(=O)CSc2nc(O)c(Cc3ccccc3)c(=O)n2-c2ccccc2)cc1 102%
COCCn1c(SCCOc2ccccc2)nc2ccccc2c1=O 96.8%
CC(=O)Oc1ccc2c(=O)c(Oc3ccccc3[N+](=O)[O-])coc2c1 95.6%
CCc1c(C(C)=O)oc2ccc3c(C)cc(=O)oc3c12 101%
COc1ccc(-c2[nH]ncc2CN(C)C(C)c2ccon2)c(OC)c1 (configuration not stated) 91%
Cc1c(O)c(=O)ccn1C 95.4%
COc1ccc2cc(C(=O)Nc3ccc(S(N)(=O)=O)cc3)sc(=O)c2c1OC 98.9%
